Source: the supplement of paper PMC11732987, “Enantioselective OTUD7B fragment discovery through chemoproteomics screening and high-throughput optimisation” (Communications Chemistry, 2025)

How the values were obtained:
Test in all cases: log2 ratio of Biotin-Ahx-Ub-VS probe labelling (fragment/DMSO); higher = less target engagement (more negative = stronger competition), active = hit call of the paper (q ≤ 0.05, log2 ratio ≤ -1)
Settings in all cases: compound concentration: 200 uM; treatment time: 3 h
[1] = molecular target: T1, USP19 (UniProt O94966)
T1 sequence (whole entry): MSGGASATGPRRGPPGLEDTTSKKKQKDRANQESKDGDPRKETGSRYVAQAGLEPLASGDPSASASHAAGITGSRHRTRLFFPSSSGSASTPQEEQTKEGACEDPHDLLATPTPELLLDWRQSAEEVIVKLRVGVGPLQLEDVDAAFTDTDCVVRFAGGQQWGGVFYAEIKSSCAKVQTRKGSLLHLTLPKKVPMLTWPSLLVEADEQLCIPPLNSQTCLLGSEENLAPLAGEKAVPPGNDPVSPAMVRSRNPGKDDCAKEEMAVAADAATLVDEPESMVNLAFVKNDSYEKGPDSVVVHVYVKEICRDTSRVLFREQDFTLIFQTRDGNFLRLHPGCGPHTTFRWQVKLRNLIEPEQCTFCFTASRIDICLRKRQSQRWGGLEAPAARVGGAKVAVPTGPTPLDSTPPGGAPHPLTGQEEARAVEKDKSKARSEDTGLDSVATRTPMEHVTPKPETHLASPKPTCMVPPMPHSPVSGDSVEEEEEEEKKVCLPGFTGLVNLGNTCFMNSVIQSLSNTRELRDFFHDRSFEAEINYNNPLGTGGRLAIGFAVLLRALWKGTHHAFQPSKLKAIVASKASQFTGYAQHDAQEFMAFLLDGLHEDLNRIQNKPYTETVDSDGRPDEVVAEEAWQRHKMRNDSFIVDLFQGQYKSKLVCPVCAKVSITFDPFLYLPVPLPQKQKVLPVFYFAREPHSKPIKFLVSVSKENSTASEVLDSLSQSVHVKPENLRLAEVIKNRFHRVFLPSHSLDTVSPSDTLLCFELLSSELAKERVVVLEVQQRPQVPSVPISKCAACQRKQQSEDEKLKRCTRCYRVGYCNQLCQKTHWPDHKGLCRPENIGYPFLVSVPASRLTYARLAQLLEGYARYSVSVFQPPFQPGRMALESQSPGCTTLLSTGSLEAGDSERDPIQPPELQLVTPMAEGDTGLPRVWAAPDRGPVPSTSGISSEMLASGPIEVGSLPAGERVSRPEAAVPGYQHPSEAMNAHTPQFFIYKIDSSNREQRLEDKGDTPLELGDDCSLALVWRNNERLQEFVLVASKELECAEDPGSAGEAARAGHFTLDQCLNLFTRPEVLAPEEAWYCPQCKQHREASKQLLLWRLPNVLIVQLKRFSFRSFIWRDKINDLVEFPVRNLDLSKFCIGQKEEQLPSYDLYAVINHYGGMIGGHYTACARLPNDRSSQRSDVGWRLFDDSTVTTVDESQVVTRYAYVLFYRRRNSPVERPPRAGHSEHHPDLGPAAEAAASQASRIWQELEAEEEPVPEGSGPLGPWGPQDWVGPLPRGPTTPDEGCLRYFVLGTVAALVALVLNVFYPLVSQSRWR
How it was run: (§1)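 Labelled DUBs from HEK293T lysate were NeutrAvidin-enriched, digested with LysC and trypsin, and run by diaPASEF LC-MS/MS. Before that, each 495 µg sample in Tris/CHAPS/IGEPAL buffer with protease inhibitors was treated in triplicate with fragment at 200 µM or vehicle for 3 h, then with Biotin-Ahx-Ub-VS at 0.5 µM final for 1 h. Values are average log2 ratios of fragment over vehicle by unpaired t-test, based on global-median-normalised Spectronaut label-free quantities from proteins with ≥2 unique peptides.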

[2] = molecular target: T2, USP22 (UniProt Q9UPT9)
T2 sequence (whole entry): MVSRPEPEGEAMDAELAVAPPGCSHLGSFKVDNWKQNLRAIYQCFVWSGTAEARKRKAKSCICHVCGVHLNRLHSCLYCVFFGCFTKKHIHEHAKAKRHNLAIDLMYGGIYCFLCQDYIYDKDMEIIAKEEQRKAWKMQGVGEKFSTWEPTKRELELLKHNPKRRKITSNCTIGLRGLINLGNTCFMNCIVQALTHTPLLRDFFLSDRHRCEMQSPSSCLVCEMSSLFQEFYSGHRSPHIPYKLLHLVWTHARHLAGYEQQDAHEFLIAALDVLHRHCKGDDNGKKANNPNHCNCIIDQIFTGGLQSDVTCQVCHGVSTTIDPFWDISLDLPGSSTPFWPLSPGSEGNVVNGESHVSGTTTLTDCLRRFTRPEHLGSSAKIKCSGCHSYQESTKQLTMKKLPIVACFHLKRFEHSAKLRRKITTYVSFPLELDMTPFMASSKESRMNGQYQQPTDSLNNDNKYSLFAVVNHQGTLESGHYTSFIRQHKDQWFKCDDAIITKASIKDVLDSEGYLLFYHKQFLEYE
How it was run: as §1

[3] = molecular target: USP24 (UniProt Q9UPU5)
How it was run: as §1

[4] = molecular target: T3, USP25 (UniProt Q9UHP3)
T3 sequence (whole entry): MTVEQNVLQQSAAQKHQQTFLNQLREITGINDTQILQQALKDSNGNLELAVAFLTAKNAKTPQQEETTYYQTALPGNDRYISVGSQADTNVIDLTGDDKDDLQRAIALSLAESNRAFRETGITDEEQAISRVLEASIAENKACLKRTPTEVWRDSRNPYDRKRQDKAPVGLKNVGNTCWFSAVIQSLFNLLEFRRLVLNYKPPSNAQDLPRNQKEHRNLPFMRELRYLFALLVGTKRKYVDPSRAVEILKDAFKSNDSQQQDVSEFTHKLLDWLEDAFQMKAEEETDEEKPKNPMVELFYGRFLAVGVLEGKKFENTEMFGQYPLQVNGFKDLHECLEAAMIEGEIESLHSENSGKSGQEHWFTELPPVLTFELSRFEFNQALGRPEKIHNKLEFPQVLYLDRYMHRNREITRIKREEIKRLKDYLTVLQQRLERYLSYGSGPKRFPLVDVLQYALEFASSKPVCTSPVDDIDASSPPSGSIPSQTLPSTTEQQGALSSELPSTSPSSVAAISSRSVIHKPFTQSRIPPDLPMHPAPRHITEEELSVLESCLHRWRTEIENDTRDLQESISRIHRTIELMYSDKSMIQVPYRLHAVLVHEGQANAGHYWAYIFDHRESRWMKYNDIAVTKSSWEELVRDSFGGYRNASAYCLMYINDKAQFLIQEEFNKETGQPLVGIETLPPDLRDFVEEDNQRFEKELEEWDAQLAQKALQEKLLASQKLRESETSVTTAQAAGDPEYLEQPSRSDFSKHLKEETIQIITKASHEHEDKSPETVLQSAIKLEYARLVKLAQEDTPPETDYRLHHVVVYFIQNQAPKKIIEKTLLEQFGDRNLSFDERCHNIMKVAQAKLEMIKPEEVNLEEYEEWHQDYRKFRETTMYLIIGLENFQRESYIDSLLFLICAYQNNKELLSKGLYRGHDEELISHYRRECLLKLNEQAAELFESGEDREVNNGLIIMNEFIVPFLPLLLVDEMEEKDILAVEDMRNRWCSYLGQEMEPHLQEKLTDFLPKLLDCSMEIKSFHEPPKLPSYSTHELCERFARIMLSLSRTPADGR
How it was run: as §1

[5] = molecular target: T4, USP28 (UniProt Q96RU2)
T4 sequence (whole entry): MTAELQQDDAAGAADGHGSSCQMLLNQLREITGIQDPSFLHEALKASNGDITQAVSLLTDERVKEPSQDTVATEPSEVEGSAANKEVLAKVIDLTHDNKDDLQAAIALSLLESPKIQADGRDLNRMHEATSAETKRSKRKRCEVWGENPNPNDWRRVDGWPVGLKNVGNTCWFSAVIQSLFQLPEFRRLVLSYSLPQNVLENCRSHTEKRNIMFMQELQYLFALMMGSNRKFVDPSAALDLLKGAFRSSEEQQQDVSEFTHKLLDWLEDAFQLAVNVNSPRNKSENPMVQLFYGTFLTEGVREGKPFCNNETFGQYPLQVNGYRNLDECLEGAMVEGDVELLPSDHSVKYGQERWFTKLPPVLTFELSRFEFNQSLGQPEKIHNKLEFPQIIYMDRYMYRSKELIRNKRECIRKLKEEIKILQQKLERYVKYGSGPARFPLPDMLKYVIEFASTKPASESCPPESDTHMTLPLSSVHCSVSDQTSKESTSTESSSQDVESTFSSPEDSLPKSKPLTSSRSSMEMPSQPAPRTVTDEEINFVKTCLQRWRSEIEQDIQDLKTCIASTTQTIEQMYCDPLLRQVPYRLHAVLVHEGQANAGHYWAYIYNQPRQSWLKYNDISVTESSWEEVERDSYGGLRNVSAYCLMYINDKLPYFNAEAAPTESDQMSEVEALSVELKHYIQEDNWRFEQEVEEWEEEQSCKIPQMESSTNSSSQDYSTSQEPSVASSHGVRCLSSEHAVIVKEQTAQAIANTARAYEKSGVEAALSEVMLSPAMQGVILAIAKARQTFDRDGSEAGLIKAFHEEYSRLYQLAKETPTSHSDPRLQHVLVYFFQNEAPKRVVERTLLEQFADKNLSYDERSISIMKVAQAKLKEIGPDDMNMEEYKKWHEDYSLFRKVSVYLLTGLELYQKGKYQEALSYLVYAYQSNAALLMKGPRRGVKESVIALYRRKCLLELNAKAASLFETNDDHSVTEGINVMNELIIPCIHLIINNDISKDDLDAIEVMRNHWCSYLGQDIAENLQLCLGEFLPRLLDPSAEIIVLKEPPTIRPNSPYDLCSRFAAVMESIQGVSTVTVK
How it was run: as §1

Measured: log2 ratio of Biotin-Ahx-Ub-VS probe labelling

Chain of USP24 (Q9UPU5 whole entry): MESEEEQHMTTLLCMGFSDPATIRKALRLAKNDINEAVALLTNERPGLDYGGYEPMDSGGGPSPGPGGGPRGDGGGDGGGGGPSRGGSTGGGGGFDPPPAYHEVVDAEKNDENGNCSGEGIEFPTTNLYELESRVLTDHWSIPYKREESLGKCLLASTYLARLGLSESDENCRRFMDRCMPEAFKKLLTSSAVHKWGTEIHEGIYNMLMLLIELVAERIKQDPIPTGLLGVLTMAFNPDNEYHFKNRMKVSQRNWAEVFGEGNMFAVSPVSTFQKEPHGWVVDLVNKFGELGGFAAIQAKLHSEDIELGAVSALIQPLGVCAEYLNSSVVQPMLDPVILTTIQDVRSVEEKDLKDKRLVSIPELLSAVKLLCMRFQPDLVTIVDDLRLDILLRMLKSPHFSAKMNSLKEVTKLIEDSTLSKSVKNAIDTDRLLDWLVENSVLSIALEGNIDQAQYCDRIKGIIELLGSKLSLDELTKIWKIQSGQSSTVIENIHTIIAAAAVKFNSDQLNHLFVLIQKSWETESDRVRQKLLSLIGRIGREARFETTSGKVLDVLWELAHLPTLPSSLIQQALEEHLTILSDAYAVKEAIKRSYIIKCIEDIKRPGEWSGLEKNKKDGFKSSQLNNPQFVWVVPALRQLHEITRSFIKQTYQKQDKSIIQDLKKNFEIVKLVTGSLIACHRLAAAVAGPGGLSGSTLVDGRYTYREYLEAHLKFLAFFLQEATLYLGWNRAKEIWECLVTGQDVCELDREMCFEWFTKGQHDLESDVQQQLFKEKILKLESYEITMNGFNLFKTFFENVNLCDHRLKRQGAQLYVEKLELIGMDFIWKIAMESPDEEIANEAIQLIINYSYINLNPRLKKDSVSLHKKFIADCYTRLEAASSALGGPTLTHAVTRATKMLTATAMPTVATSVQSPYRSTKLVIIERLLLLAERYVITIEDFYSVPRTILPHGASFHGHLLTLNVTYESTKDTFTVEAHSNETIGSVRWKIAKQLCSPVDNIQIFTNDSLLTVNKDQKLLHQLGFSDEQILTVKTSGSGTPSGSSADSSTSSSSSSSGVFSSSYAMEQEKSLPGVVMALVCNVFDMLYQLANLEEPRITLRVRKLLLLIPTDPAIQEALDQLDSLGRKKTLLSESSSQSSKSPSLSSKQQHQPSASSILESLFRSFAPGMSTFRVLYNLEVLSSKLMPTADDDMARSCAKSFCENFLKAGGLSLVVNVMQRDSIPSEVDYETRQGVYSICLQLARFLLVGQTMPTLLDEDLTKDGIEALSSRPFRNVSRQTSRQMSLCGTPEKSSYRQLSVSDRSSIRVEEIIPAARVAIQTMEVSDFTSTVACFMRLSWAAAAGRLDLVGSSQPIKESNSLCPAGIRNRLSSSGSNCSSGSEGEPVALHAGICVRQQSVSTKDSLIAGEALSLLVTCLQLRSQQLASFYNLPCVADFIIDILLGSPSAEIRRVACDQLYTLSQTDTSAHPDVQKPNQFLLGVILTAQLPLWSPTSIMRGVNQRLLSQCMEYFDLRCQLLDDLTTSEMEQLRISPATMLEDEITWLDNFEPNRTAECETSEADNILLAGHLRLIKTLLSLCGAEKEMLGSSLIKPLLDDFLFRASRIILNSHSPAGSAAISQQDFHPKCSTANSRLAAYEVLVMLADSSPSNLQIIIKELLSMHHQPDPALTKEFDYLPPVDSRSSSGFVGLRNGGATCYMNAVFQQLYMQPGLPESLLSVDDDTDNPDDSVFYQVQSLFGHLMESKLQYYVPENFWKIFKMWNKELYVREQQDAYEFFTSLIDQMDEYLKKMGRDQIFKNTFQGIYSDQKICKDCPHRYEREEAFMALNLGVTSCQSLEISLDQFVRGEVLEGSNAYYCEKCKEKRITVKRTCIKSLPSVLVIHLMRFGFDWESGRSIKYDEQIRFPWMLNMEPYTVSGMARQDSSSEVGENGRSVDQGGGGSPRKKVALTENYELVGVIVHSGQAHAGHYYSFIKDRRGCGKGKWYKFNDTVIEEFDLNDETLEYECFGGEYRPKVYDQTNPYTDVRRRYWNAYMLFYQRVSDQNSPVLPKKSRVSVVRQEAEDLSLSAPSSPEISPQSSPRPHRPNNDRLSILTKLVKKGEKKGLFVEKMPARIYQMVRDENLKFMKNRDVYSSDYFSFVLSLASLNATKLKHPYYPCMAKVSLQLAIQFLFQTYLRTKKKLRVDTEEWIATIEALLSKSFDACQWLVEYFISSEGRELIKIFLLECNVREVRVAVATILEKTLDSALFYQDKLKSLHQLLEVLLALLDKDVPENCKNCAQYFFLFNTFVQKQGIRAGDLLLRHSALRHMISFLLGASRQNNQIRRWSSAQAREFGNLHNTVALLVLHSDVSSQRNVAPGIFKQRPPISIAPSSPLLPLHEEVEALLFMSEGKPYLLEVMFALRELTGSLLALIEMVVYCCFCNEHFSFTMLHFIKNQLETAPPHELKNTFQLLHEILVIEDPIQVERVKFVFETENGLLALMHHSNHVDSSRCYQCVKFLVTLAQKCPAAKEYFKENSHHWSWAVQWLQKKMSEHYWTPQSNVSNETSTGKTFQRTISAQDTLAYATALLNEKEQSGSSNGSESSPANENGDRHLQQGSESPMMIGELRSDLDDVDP

CNC(=O)C1CCN(C(=O)CCl)CC1
inactive: [1] -0.122 | [2] 0.206 | [3] -0.198 | [4] -0.123 | [5] -0.243
